test system: HepG2; assay: GSK_TCMDC: Percent inhibition of human HepG2 cell line. Test compounds present at 10uM.; format: functional

Which Inhibition does the source give for `COc1ccc(-c2cc3ncn(CC(=O)N4CCN(c5cccc(OC)c5)CC4)c(=O)c3s2)cc1` here?
The Inhibition was 49%.

How did the Inhibition turn out when `O=C(Nc1ccc(Cl)c(Cl)c1)N1CCC(CNCc2cccc([N+](=O)[O-])c2)CC1.O=C(O)C(F)(F)F` was run?
The Inhibition was 13%.

With `COc1cc(NC(=O)c2ccc(-c3ccccc3)cc2)ccc1OCCCN1CCC(c2ccccc2)CC1.Cl` as the compound, how does the Inhibition read?
Its Inhibition is 46%.

`CCOc1cc(C(=O)Nc2ccc3nc(N4CCN(C)CC4)cc(C)c3c2)cc(OCC)c1OCC` was tested. Which Inhibition did it give?
The Inhibition was 14%.

With `CN1C(C)(C)CC(NC(=O)c2ccc(-c3nc4cc(Cl)c(Cl)cc4[nH]3)cc2)CC1(C)C` as the compound, how does the Inhibition read?
The Inhibition was 8%.

With `COc1ccccc1CCNc1nc(C)cc(N[C@@H](Cc2ccccc2)C(=O)NCc2cccc(F)c2)n1.O=C(O)C(F)(F)F` as the compound, how does the Inhibition read?
Its Inhibition is 31%.

Which Inhibition does the source give for `CC(=O)Nc1nc(C(=O)Nc2cccc(-c3ccc(-c4nc5cccc(C)c5[nH]4)cc3)c2)cs1` here?
The Inhibition was 100%.

`Cc1cccc(-n2c(Nc3ccc(C)c(Cl)c3)nc3ccc(S(=O)(=O)NC(C)C(C)C)cc32)c1` (configuration not stated) was tested. Which Inhibition did it give?
The Inhibition was 0%.

Which Inhibition does the source give for `O=C(NC(CCCN1CCC2(CC1)OCc1ccccc12)c1ccc(Cl)c(Cl)c1)c1cc(C(F)(F)F)cc(C(F)(F)F)c1` (configuration not stated) here?
The Inhibition was 55%.

`CCC(C)NC(=O)Nc1ccc(-c2cccc(-c3nc4cccc(C)c4[nH]3)c2)cc1` (configuration not stated) was tested. Which Inhibition did it give?
The Inhibition was 55%.

For `COc1ccc2ncc(F)c(CCN3CC(O)C(CNCc4ccc5oc(=O)ccc5c4)C3)c2n1.Cl` (configuration not stated), which Inhibition is on record?
The Inhibition was 18%.

For `CCOc1cc(C(=O)Nc2cccnc2)ccc1-c1nc2cc(Cl)c(Cl)cc2[nH]1`, which Inhibition is on record?
Its Inhibition is 9%.

With `Cl.N=C(NCCc1ccc(Cl)cc1)c1ccc(Cl)c(Cl)c1` as the compound, how does the Inhibition read?
Its Inhibition is 43%.

`CCN(c1ccc(F)cc1)S(=O)(=O)c1cc(Br)cc2c1N(C(=O)C1CC1)CC2` was tested. Which Inhibition did it give?
Its Inhibition is 0%.

For `CCCCNc1nc(NCCCC)c2c(C)c(Cc3ccccc3)c(NCCCC)nc2n1.Cl`, which Inhibition is on record?
Its Inhibition is 69%.

For `Cc1c(NC(=O)COc2ccc(Cl)cc2C(=O)c2cc(F)cc(C(F)(F)F)c2)ccc2ncsc12`, which Inhibition is on record?
The Inhibition was 0%.

How did the Inhibition turn out when `COc1ccc(C2=[N+]([O-])c3ccccc3C2=O)cc1` was run?
The Inhibition was 2%.

— ChEMBL document CHEMBL1157539, “Thousands of chemical starting points for antimalarial lead identification” (Nature, 2010)
